Assay results as given in ChEMBL document CHEMBL3988442, “University of Dundee, Small-Polar-MMV Screening Library” (2021).
For some of these results: Entries with a potency or affinity are not part of this list.

Tests used:
Set-up in all cases: scale not given: direction of the effect not stated beside the values
[1] = target: Protein translocase subunit SecA (Escherichia coli (strain K12)) (UniProt P10408); assay: Assay to Identify E. coli SecA ATPase Inhibitors; type: functional; details: 30 µM
[2] = target: T1, Ubiquitin-activating enzyme e1, putative (Leishmania donovani (strain BPK282A1)) (UniProt E9BSI1); assay: Leishmania donovani Ubiquitin Activating Enzyme (LdE1); type: functional; details: 30 µM
T1 sequence (whole entry): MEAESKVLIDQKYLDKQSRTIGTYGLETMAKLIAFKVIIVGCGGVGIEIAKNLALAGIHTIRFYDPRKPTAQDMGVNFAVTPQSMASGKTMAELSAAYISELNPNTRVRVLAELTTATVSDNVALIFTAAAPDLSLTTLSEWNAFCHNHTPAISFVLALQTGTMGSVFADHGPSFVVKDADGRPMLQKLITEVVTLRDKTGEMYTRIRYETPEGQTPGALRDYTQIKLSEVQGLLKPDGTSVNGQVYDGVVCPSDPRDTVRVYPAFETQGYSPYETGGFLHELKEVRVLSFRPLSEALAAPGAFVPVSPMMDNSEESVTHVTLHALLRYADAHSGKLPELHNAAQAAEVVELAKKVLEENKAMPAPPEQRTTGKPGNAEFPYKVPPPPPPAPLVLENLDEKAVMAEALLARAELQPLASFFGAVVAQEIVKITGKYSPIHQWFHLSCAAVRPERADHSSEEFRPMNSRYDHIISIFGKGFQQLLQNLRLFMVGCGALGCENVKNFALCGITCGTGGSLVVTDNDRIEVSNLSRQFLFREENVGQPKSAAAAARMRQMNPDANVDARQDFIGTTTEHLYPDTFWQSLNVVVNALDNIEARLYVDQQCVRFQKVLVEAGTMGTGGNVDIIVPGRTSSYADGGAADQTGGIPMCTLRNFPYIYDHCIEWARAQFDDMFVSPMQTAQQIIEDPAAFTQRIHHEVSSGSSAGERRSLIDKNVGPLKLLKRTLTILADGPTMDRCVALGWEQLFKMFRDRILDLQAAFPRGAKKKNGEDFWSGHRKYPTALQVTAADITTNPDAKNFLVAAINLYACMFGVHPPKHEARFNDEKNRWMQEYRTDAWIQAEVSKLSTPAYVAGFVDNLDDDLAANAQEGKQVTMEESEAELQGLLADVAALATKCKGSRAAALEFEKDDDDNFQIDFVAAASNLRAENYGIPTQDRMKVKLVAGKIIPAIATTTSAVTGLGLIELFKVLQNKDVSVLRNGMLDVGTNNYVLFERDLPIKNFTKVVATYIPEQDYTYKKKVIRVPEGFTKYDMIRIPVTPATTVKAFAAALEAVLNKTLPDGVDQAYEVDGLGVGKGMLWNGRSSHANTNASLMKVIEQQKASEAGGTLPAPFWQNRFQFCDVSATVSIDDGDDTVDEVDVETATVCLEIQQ

[3] = target: AMP-activated protein kinase, AMPK (Homo sapiens) (UniProt P54646+O43741+P54619+Q9UGJ0+Q9Y478+Q13131+Q9UGI9); assay: AMP-dependent Kinase enzyme assay. An in vitro enzyme assay that detects ADP turnover that is directly proportional to AMPK activity. This uses naive AMPK that is activated during the assay with MK-8722; type: functional; details: 30 µM
[4] = target: Sialic acid-binding Ig-like lectin 9 (Homo sapiens) (UniProt Q9Y336); assay: Hs-Siglec9 ALPHAscreen SOP 20170721; details: 10 µM
Trypanosoma cruzi = assay: Trypanosoma cruzi phosphomannomutase and mannose-1-phosphate guanylyltransferase assay; type: functional; details: 10 µM
[5] = target: T2, Arginase-2, mitochondrial (Homo sapiens) (UniProt P78540); assay: in vitro enzyme assay to detect the production of urea directly proportional to the activity of Arginase II; type: functional; details: 33.3 µM; further: in the data most compounds retested in dose-response had high values
T2 sequence (whole entry): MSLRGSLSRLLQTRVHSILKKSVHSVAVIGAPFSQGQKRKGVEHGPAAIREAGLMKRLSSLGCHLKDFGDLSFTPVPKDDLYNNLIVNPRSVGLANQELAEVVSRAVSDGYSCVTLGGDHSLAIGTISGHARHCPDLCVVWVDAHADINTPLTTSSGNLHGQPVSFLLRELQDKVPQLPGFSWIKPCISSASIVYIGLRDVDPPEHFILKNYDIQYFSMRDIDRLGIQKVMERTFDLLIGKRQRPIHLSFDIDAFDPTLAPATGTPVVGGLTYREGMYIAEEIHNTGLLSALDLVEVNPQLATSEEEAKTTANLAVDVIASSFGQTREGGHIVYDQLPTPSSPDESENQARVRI

[6] = target: T3, Proteasome subunit beta (Trypanosoma cruzi) (UniProt O96673); assay: Trypanosoma cruzi proteasome chymotrypsin-like activity (TcProtChymo) assay.; further: in the data most compounds retested in dose-response had high values; type: functional; details: 9.37 µM
T3 sequence (whole entry): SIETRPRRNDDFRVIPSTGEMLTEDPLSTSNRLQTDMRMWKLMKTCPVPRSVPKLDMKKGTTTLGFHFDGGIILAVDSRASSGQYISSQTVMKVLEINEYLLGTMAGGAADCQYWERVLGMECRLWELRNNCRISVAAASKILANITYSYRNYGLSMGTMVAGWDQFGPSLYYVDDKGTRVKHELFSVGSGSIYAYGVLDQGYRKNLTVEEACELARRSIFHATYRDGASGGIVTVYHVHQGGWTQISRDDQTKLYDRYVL

Homo sapiens = species: Homo sapiens; assay: To identify inhibition of the IFN signalling (Jak-Stat) pathway via expression of an eGFP reporter gene under the control of an IFN-stimulated response element (ISRE) containing MxA promoter.; type: functional; details: 30 µM
[7] = target: T4, Tyrosyl-tRNA synthetase, putative (Trypanosoma cruzi (strain CL Brener)) (UniProt Q4DSP6); assay: Trypanosoma cruzi tyrosyl tRNA synthetase (TcYRS) _High Tyrosine SOP; type: functional; details: 30 µM; further: in the data most compounds retested in dose-response had high values
T4 sequence (whole entry): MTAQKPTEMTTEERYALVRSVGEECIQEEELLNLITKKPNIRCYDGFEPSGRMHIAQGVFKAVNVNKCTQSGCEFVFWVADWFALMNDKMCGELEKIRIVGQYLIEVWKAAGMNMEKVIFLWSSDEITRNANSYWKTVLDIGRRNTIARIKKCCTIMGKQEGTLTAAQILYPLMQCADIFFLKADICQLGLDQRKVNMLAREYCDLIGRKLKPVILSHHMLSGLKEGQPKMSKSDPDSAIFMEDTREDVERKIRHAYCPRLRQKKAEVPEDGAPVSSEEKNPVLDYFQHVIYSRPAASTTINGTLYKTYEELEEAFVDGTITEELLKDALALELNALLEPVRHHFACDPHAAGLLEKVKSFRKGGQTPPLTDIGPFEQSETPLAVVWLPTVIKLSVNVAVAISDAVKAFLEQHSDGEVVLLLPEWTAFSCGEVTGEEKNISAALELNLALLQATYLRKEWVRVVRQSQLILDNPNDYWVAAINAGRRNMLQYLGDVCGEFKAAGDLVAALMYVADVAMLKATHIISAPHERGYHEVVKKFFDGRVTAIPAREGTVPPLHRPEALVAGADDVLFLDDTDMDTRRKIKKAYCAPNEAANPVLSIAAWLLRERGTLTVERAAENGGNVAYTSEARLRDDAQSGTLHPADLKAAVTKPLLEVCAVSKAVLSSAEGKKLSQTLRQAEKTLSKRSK

[8] = target: T4, Tyrosyl-tRNA synthetase, putative (Trypanosoma cruzi (strain CL Brener)); assay: Trypanosoma cruzi tyrosyl tRNA synthetase (TcYRS) SOP; type: functional; details: 30 µM
[9] = target: Chromo domain-containing protein 1 (Saccharomyces cerevisiae (strain ATCC 204508 / S288c) (Baker's yeast)) (UniProt P32657); assay: ScCHD-1 Enzyme Inhibition Assay; type: functional; details: 30 µM; further: in the data most compounds retested in dose-response had high values
Sequence of Chromo domain-containing protein 1 (Saccharomyces cerevisiae (strain ATCC 204508 / S288c) (Baker's yeast)) (P32657 whole entry, the tested form may be a part): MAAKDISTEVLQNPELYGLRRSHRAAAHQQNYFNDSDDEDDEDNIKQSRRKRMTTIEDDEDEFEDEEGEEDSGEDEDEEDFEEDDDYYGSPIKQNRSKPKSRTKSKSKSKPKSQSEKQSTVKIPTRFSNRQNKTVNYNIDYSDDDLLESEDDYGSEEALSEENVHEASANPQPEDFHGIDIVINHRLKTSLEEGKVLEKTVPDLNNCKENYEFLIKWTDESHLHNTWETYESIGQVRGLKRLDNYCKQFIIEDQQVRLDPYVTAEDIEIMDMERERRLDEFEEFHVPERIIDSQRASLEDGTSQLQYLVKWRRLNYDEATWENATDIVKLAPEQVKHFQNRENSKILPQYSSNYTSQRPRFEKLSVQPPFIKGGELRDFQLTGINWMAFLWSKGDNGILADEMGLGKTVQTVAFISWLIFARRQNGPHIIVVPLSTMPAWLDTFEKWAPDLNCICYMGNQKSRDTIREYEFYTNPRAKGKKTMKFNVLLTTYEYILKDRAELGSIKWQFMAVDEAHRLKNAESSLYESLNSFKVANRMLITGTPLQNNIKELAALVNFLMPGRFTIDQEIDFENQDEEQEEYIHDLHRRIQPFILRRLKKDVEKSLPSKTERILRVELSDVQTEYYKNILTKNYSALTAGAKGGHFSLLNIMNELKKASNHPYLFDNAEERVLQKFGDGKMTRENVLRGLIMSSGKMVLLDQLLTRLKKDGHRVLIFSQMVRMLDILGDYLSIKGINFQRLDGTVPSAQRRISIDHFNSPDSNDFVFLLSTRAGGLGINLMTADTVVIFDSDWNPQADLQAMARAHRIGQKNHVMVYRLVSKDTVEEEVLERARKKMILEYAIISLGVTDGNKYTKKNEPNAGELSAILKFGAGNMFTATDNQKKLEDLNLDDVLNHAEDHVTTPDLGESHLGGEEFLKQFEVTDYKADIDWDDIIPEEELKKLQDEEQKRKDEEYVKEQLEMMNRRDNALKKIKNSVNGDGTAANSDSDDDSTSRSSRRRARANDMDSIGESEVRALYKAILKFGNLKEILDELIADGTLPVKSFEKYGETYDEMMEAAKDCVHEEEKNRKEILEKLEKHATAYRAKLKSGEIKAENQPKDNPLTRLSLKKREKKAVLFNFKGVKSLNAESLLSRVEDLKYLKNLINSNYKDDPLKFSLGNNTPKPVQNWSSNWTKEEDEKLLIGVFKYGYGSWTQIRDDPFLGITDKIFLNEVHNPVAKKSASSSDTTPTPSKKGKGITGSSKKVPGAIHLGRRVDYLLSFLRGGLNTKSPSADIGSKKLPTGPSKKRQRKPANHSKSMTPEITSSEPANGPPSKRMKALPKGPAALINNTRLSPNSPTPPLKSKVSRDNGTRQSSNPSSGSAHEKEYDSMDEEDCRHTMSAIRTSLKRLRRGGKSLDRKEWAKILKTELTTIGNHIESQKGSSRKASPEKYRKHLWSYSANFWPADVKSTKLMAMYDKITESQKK

Sequence of Protein translocase subunit SecA (Escherichia coli (strain K12)) (P10408 whole entry): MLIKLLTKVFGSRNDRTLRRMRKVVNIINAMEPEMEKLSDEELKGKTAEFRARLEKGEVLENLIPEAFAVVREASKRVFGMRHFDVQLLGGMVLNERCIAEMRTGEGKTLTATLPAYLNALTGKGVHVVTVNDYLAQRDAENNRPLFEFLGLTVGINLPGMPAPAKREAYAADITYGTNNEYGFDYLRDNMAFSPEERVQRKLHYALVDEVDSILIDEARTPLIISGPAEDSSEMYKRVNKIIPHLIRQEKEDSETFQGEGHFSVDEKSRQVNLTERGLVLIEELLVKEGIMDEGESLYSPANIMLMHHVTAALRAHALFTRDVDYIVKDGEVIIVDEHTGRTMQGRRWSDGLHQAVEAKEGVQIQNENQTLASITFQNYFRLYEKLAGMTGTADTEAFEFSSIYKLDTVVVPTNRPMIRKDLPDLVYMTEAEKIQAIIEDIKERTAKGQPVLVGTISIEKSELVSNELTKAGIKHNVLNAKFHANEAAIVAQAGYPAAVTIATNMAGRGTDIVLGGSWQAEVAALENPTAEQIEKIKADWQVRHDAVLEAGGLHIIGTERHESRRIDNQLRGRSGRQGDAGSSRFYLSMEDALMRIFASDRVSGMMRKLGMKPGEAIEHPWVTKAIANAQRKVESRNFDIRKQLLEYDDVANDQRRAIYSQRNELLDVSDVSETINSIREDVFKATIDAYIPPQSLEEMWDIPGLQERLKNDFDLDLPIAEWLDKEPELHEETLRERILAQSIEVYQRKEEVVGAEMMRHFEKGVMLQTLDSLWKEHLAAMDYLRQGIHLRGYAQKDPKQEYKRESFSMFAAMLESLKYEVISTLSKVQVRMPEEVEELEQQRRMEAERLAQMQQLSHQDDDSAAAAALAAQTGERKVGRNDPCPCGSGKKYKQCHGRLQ
Sequence of Sialic acid-binding Ig-like lectin 9 (Homo sapiens) (Q9Y336 whole entry): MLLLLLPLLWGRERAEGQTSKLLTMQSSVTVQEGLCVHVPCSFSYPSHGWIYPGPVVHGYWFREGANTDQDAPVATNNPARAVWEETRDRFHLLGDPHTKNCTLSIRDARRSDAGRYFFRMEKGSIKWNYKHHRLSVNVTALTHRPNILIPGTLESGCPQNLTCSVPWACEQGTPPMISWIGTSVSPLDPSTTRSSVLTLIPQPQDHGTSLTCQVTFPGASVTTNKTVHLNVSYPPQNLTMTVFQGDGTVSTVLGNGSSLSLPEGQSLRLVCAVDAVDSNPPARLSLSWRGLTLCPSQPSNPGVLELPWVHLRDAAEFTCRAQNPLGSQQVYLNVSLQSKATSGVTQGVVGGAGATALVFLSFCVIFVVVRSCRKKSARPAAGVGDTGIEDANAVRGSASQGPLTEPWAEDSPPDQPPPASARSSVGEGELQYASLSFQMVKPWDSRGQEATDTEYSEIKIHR

Row | SMILES | Percent Effect [1] | Percent Effect [2] | Percent Effect [3] | Percent Effect [4] | Percent Effect (Trypanosoma cruzi) | Percent Effect [5] | Percent Effect [6] | Percent Effect (Homo sapiens) | Percent Effect [7] | Percent Effect [8] | Percent Effect [9]
1 | CCCn1nc2c(cc1=O)CN(CCS(C)(=O)=O)CC2 | -6.22% | -5.41% | -30.8% | 22.6% | 2.17% | -6.01% | 7.75% | 7.82% | 8.37% | 16.1% | -11.1%
2 | O=C1[C@@H]2CCN(Cc3ccoc3)C[C@@H]2OCCN1Cc1cccnc1 | -4.73% | 13.3% | 6.25% | 5.81% | -2.76% | -0.699% | 11.4% | -11.6% | 4.25% | 1.28% | 1.76%
3 | O=C(CC1CCCC1)N1CCCC1c1nc(O)cc(-c2ccccn2)n1 (stereo unspecified) | -6.13% | 20.3% | 1.3% | 16.7% | -0.395% | -4.41% | 13.9% | 1.89% | 6.45% | 19.5% | -15.4%
4 | CN(C)S(=O)(=O)N1CCC2(COCc3cnc(-c4ccccc4)nc32)C1 (stereo unspecified) | -3.52% | 13.3% | 1.46% | -2.12% | 4.44% | -1.25% | 12.3% | 12.3% | -8.33% | 2.5% | -4.77%
5 | CC(c1ccc(Cl)cc1)N1CCN(CCNS(C)(=O)=O)CC1 (stereo unspecified) | -4% | -2.7% | -2.79% | 66.6% | 3.28% | 0.952% | 10.7% | 4.77% | 4.76% | 19.5% | -8.23%
6 | Cc1cnc(C(=O)N2CCCN(Cc3csc(C)n3)CC2)cn1 | -5.93% | 13.7% | -7.71% | 11.9% | 6.75% | 2% | 18.8% | -1.38% | 5.21% | 8.64% | -12.5%
7 | COCCNc1nc2c(c(NCc3ccncc3)n1)CCNCC2 | 1.06% | 0% | -4.61% | 0.0545% | 3.28% | -3.81% | 13.8% | 5.66% | 5.82% | 7.32% | -2.76%
8 | O=C1CC(c2ccc(C(=O)O)cc2)c2ncn(-c3ccccc3)c2N1 (stereo unspecified) | -4.54% | 9.33% | -172% | -2.38% | 0.786% | -8.63% | 19.2% | 2.29% | 9.52% | 7.69% | -7.97%
9 | O=C1CC(c2ccccc2)C2(CCN(CC3CC3)CC2)N1 (stereo unspecified) | -1.75% | 10.7% | 3.12% | -1.87% | 5.02% | -55% | 9.23% | 0.446% | 5.21% | 20% | -5.25%
10 | CC(NC(=O)NCCCN(C)C)c1ccc2c(c1)CCC(=O)N2 (stereo unspecified) | -3.72% | 13% | 0.292% | -0.949% | 10.1% | -6.05% | 15% | -16.2% | 8.74% | 21.9% | -6.2%
11 | OC1(Cn2ccc3ncccc32)CCN(Cc2ccccn2)CC1 | -3.91% | 6.76% | 8.71% | -8.37% | -10.3% | -5.34% | 13.7% | 34.1% | -3.23% | -9.09% | -14.5%
